Screening data from PubChem.
TDP1 cell noCPT: qHTS for Inhibitors of human tyrosyl-DNA phosphodiesterase 1 (TDP1): qHTS in cells in absence of CPT. DT40 Tdp1-/- hTDP1 cells, no CPT, ATP luminescence, 48 h. Potency, µM (highest dose often 46.2 µM), hits mostly inhibitors. hit rate 15% among 420,000. AID 686978, 2013; note: nearly all actives have a fitted effect of over 55% in size
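Readout: luminescence from CellTiter-Glo after 30 min in the dark at RT. Cells: DT40 Tdp1-/- with stable hTDP1, 400/well. Exposure: compounds alone, ≥48 hr, 37 °C.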
HT1080 IDH1KD tx: kills HT-1080 cells with IDH1 knockdown | HT-1080 IDH1 knockdown viability, ATP luminescence, 48 h | Potency, µM (titrated, usually from 46.1 µM), hits mostly cytotoxic | hit rate 2% among 360,000 | AID 686971
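HT-1080-IDH1KD cells (IDH1 knocked down), 750/well in RPMI with 5% FBS, treated with compound 48 h at 37 degrees C. Viability by CellTiter-Glo luminescence, normalised to DMSO and no-cell wells; concentration-response curves classed.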
TDP1 cell CPT: DT40-hTDP1 cell growth loss with CPT. chicken DT40 Tdp1-/-;hTDP1 cells + 20 nM CPT, ATP luminescence, 48 h. AID 686979. Potency, µM (titrated, usually from 46.2 µM), hits mostly inhibitors. hit rate 12% among 420,000; note: nearly all actives have a fitted effect of over 55% in size
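Chicken DT40 Tdp1-/- cells complemented with human TDP1, 400 cells/well, exposed to compounds plus 20 nM camptothecin for at least 48 h at 37 C; viability read as ATP content by CellTiter-Glo luminescence.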
IL1B secr inh: blocks inflammasome-driven IL-1 beta release; THP-1 LPS/ATP IL-1B secretion, AlphaLISA, 16 h; active compounds read low; activity change, % at 57.5 µM; hit rate 4.7% among 360,000; in the data active = activity change below about -50%; inconclusive = mostly about -30% to -49%
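Secreted IL-1B measured by AlphaLISA bead assay after 16 h compound exposure of THP-1 cells; compounds (final up to 57.5 uM) added 1 h before LPS (250 ng/mL) and ATP (1.25 mM) stimulation; lower signal means less secretion.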
ELG1 repair inh: inhibitors of ELG1-dependent DNA repair in HEK293T cells | HEK293T ELG1-luciferase reporter, luminescence, 16 h; DNA damage induced by 5-fluorouridine | Potency, µM (doses to about 46.1 µM), most hits filed as inhibitors | hit rate 2.3% among 330,000; note: nearly all actives have a fitted effect of over 55% in size
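Luminescence from the luciferase reporter, measured 30 min after ONE-Glo reagent at room temperature, was the read-out. Beforehand, 2,000 cells per well were exposed for 16 hr at 37 °C to 5-fluorouridine together with compound or vehicle.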
HT1080NT lethal: kills 2HG-producing HT-1080-NT fibrosarcoma cells; HT-1080-NT fibrosarcoma viability, CellTiter-Glo ATP luminescence, 48 h; Potency, µM (top dose mostly 46.1 µM), usual class: cytotoxic; hit rate 1.6% among 360,000;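 note: NT is the 2HG producing partner of a matched IDH1 knockdown line; nearly all actives have a fitted effect of over 55% in size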
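Read-out is CellTiter-Glo luminescence after 10 minutes at room temperature, following 48 hours' compound treatment of HT-1080-NT cells (750 cells/well, RPMI, 5% FBS, 37 degrees C).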
A number is an active result; i = inactive; ? = inconclusive; nt = no result shown. The list is not random: actives were taken first. Their share in the collection is about 19%. Unless noted, calls come from the whole dose curve; as a rule, active = well fitted curve in the direction sought with a large enough effect; inconclusive = small, poorly fitted or top-dose-only effect, or another doubt; inactive = no such curve, though single readings can be large; an effect the other way counts as inactive or inconclusive.

SMILES	TDP1 cell noCPT	HT1080 IDH1KD tx	TDP1 cell CPT	IL1B secr inh	ELG1 repair inh	HT1080NT lethal
Cc1csc(NC(=O)CSc2nc(C)nc3c2c(=O)n(C)c(=O)n3C)n1	20.6µM	i	?	i	20.6µM	i
Nc1ccccc1Nc1cccc(C(F)(F)F)c1	?	i	i	-157	?	i
Cc1cccc(CCNC(=O)C2CCCN(c3ncnc4c3nc3n4CCCCC3)C2)c1 (stereo unspecified)	?	i	i	i	?	i
C[C@H]1CN([C@@H](C)CO)C(=O)CCCn2nncc2CO[C@H]1CN(C)S(=O)(=O)c1ccc(C#N)cc1	i	i	i	i	nt	i
CNC(=O)C[C@@H]1C(=O)N(C2CCCCC2)CC1(C)C	i	i	i	i	nt	i
Cc1ccc(NC(=S)N2CCCN(Cc3ccc(F)cc3)C2)c(C)c1	20.6µM	i	?	i	i	i
Fc1ccc(CSc2ccc3nnc(-c4cccnc4)n3n2)cc1	16µM	i	16µM	?	i	i
COc1ccc(OC)c(NC(=O)c2ccc(-c3nc(CSc4ccccc4)c(C)o3)cc2)c1	21µM	nt	21µM	nt	nt	nt
CCOC(=O)c1c(NC(=O)CSc2ccccc2C(=O)O)sc(C)c1C	i	i	i	i	i	i
COc1cc(/C=C/C(=O)N2C(=O)c3cccc(N)c3C2=O)cc(OC)c1OC	29µM	i	5.8µM	i	?	i
O=C(NNC(=O)c1cc(Br)ccc1Cl)c1csc(N2CCOCC2)n1	i	i	i	i	i	i
CCCCN(C)CCNC(=O)c1cc2c(-c3cccc(OC)c3)nn(C)c2s1	21µM	23µM	?	-87	i	18µM
N#Cc1cc([N+](=O)[O-])ccc1NC(=O)COC(=O)C12CC3CC(CC(C3)C1)C2	nt	nt	nt	nt	10.3µM	nt
COc1ccc2cc(CN(C(=O)c3cc(C)nn3C)C3CC3)c(-c3ccc(Cl)cc3)nc2c1	?	nt	i	nt	nt	nt
C#Cc1cccc(Nc2nc(NCc3ccccc3OC)nc3ccsc23)c1	9.2µM	?	9.2µM	-71	nt	21µM
O=C(CSc1cccc2cccnc12)N/N=C/c1ccc(O)cc1	?	i	?	i	i	i
CC(C)(C)n1nnnc1C(c1ccc(C(F)(F)F)cc1)N(Cc1ccc(F)cc1)Cc1ccco1 (stereo unspecified)	21µM	i	?	i	i	?
Cc1cccc2sc(N(CCCN(C)C)C(=O)COc3ccccc3)nc12	i	nt	i	nt	nt	nt
CCOc1ccc(-c2ccc(/C=C3/C(=N)N4C=CSC4=NC3=O)o2)c([N+](=O)[O-])c1	?	i	20.6µM	i	i	i
S=C(NCCc1ccccc1)N1CCn2cccc2C1c1cccnc1 (stereo unspecified)	?	i	?	-66	?	i
COc1cccc(CNC(=O)c2ccc(-c3nc(CS(=O)c4ccccc4)c(C)o3)cc2)c1 (stereo unspecified)	16µM	nt	?	nt	nt	nt
Cc1[nH]c2ccccc2c1/C=C(\C#N)C(=O)NC1CC1	i	i	i	i	?	i
O=C(NNC(=O)c1cc(-c2cccc(Br)c2)nc2ccccc12)c1csc(N2CCOCC2)n1	i	?	i	i	i	i
N#Cc1ccc(-c2csc(NC(=O)/C=C/c3cccs3)n2)cc1	10µM	i	13µM	i	?	i
O=C(Nc1ccc(NS(=O)(=O)c2ccccc2)cc1)c1ccc(Cl)cc1	i	i	i	i	i	i
CCCCN1CC[C@H]2C=CC[C@@H](C(=O)Nc3ccccc3)[C@H]2C1=O	i	i	?	i	nt	i
